The supplement of paper PMC3334620
Over roughly 33,000 sequences, “E-score (-0.5 to 0.5)” has its median near -0.041; the highest 2% begin near 0.37. Only a selection was taken, and the highest values are over-represented in it overall.

Each sequence was assayed against T1, Ecm22 (UniProt Q05958) (assay: PBM E-score (8-mer binding enrichment) (E-score (-0.5 to 0.5)); higher = stronger / more preferred TF binding). Conditions: protein concentration: 200 nM; construct: GST-full length.
T1 sequence: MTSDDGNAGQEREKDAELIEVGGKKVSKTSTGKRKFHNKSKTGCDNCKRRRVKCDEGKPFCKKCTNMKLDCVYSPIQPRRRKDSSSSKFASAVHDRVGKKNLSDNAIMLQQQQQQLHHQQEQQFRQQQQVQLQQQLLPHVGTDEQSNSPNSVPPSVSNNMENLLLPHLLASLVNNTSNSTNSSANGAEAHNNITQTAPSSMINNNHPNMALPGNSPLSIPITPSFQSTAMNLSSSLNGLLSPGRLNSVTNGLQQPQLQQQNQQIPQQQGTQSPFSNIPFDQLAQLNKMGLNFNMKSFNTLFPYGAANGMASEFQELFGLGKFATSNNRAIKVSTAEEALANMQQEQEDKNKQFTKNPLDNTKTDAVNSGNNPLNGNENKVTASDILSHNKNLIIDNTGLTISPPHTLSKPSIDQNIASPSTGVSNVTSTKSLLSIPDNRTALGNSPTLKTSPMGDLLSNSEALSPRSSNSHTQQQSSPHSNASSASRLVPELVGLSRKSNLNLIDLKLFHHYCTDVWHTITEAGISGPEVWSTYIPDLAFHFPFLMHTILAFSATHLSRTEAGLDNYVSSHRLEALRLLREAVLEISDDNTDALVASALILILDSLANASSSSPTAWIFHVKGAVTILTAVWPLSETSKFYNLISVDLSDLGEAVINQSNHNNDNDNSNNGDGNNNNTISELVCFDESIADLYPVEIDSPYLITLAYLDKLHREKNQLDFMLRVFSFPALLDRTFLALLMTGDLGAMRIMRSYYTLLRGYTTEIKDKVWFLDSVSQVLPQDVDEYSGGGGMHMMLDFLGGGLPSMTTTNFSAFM
Summary of the method: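 PURExpress in vitro transcription/translation supplied GST-tagged yeast transcription factors, either full-length or DNA-binding domain. Applied at about 100-200 nM to universal all-10-mer Agilent arrays double-stranded by primer extension, the bound protein was detected with fluorescent anti-GST. E-scores, modified Wilcoxon-Mann-Whitney statistics, were given by the Universal PBM Analysis Suite to ungapped eight-base words pooled with their reverse complements after masliner normalisation.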

Sequence | PBM E-score
CACGAAGG | 0.0498
GGTTCATA | 0.0139
TCGGATAA | 0.372
CACGAATG | 0.052
AACGAAGC | 0.437
CTGACGCA | -0.319
ATTACGAG | 0.38
ACGAAACT | 0.369
TAGACCGA | 0.175
CTGTCGAA | -0.00303
AGCGTATG | 0.136
GTGTACTA | 0.207
AACGAGGT | 0.447
TAAGTGCA | 0.0499
ATTAAACC | -0.0934
ACTGGATG | -0.18
GTTCGTCA | 0.0919
CTGCGAAG | -0.0466
CACCGTAC | 0.4
CCGGTAAG | 0.0008
ACGGGTTA | 0.217
CAATACGA | 0.403

Sequence | PBM E-score
ACACCCCT | -0.271
CCTCGCTA | 0.215
AGAACCCA | -0.131
AAACGCAT | 0.0604
ACGACAAT | 0.368
ACGGTACG | 0.436
AACGAGAC | 0.451
CCCGTAGA | -0.00351
GATAGACC | 0.0888
ACAAACGG | 0.226
CCGAGCCC | 0.0573
CTCCGTTA | 0.0433
CGTTAAGA | 0.222
AATAAACG | 0.41
AGTACGAG | 0.456
CCGTATAC | 0.456
ATCGTATA | 0.488
GCATTTAC | -0.0379
ATGGTTCA | 0.0295
AAGTACGA | 0.448
CAAACGAG | 0.463
CATACGTC | 0.0749

Sequence | PBM E-score
CCAACTTA | -0.115
ACGGTAAC | 0.151
GTGTACCA | 0.0289
ACCGTCGC | 0.278
ACCGACCG | 0.278
ACGGCGAT | 0.377
CTACGGCC | 0.018
ATGCTGAG | -0.31
GGCGTTTA | 0.166
ATAAACTG | 0.0158
ACGAGATG | 0.365
CTCGTAAG | 0.44
GTTTACTA | 0.182
CTGTCGTC | 0.161
TCGAGCGA | 0.0676
AATTTTGA | 0.0335
AGAAACGA | 0.424
ATTAAACG | 0.449
ACACGACA | 0.233
CAGCGAGA | 0.0257
GGAGTAAA | 0.0078
ACCGGGCG | 0.0784

Sequence | PBM E-score
ACCTTCGC | 0.143
CAACGAGG | 0.343
AGTTTAGA | -0.186
ATGGTACA | -0.122
ACAATGGA | -0.0436
CAATACGG | 0.0307
CTACGGAG | -0.0418
AACGTACA | 0.204
ACGACGCC | 0.33
ACAGTAAT | -0.0196
CGATACGC | 0.2
CAACGACA | 0.346
CCCCGTAC | 0.377
ATACAGAG | -0.0254
GCGGTATA | -0.0371
ACCGAGAT | 0.178
GGTTCGGA | -0.1
AAACGAGT | 0.456
ATATAAAC | 0.212
AGTATATA | 0.341
GACGAATC | 0.106
ATCTCCTC | -0.0702

Sequence | PBM E-score
AAGAGGGC | -0.297
ACGTTCGC | 0.157
GGCATTCA | -0.0839
CCGCGTAC | 0.231
CGTTCGTC | 0.314
ATTTTCCA | -0.0726
ACGTACAG | 0.186
AAAGACGC | -0.118
ACCGACGT | 0.329
AAAGGGTC | -0.109
AGAACGTC | -0.0743
CCGACGCG | 0.218
AGTATAGC | 0.0261
CGAGTCAC | 0.106
GGCGATGA | -0.00497
GAAACGGA | 0.256
ACCTTTCG | 0.094
GAGTATAC | 0.286
GCCGGCGA | -0.117
GTAGGTCA | -0.0922
GAGAACGC | 0.117
